A selection: hits, their analogues and other compounds. The true share with any hit is near 3.6%.
TRHR agonist = agonists of human TRH receptor | actives 0.18% (n = 360,000) | P34981 | activation, % at 2 µM | TRHR cells, calcium flux fluo-8, FDSS agonist mode; also: 0% is about no effect
Target sequence (P34981 whole entry, looked up): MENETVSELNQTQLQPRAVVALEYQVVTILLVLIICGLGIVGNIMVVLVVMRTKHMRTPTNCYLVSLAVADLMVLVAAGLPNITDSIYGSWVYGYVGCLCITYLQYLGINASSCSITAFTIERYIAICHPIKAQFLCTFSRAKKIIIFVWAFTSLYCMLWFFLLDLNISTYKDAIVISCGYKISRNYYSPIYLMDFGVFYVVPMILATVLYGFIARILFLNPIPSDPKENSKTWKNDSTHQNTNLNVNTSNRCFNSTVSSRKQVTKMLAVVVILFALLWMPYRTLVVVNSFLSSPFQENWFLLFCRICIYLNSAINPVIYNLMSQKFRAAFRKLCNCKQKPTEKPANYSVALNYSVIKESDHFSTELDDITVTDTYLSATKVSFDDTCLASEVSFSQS
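Read-out: compound-evoked intracellular calcium rise in TRHR cells, fluo-8 dye, kinetic FDSS fluorescence at 1 s/cycle following a 10-cycle baseline. Cells cultured overnight before dye loading (30 min–1.5 h, RT).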
D1 PAM = potentiators of human D1 dopamine receptor; potentiation, % at 10 µM; actives 0.036% (n = 360,000); HEK293 TREx D1 cells, calcium flux, dopamine EC20 potentiation; in the data active = potentiation above about 30%; also: 0% is about no effect
TRHR enhancer = allosteric enhancers of human TRH receptor. actives 0.66% (n = 360,000). enhancement, % at 2 µM. AID 493056. TRHR cells, fluo-8 calcium fluorescence, EC20 TRH enhancement. P34981; in the data active = enhancement above about 30%; also: 0% is about no effect
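Enhancer read-out: after compound pinning and an initial kinetic agonist-mode read, an EC20 of TRH (10 nM final) was injected and fluo-8 calcium signal (Ex 480/Em 530) followed at 1 s/cycle for 100 cycles in TRHR-expressing cells.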
D1 antag = blocks dopamine activation of the human D1 receptor. actives 3.2% (n = 360,000). P21728. activity change, negative = inhibition, % at 10 µM. HEK293 TREx D1 cells, calcium flux, dopamine EC80; active compounds read low. AID 504652; in the data active = activity change below about -30%; also: % is scaled to controls: 0 for no effect and ±100 for the full control effect
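HEK293 T-REx cells expressing inducible, force-coupled D1 receptor; no-wash Ca dye, 30–90 min RT. Cmpd → 180 s read at 1 Hz → EC80 DA → 180 s read.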
LDHA block = blocks human lactate dehydrogenase A | AID 1347041 | activity change, % (values are at about 110 or 230 µM) | purified LDHA, NADH/diaphorase-resazurin fluorescence; active compounds read low | actives 0.15% (n = 480,000); in the data active = activity change below about -30%;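 also: plate controls were DMSO wells for no effect and wells without enzyme for full effect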
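Human LDH5 (2 nM) was incubated with 0.06 mM NADH and 0.2 mM pyruvate for 5 min at room temperature in Tris pH 7.4. Remaining NADH was coupled through diaphorase/resazurin, and resorufin fluorescence was read at 0 and 20 min.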
D1 ag = agonists of human D1 dopamine receptor; activation, % at 2 µM; P21728; actives 1% (n = 360,000); AID 504660; HEK293 T-REx D1 cells, calcium flux, agonist mode; also: 0% is about no effect
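Agonism was scored from calcium flux recorded over 180 s (1 read/s) after pintool compound addition, following a 10-cycle baseline. Cells were inducible force-coupled HEK293 TREx D1, plated overnight at 30 C and loaded with no-wash calcium dye.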
An asterisk follows results filed as active; x = not tested or not shown; ! = a repeat was not active. Rule as the data show it, unless noted: active = activation above about 30%; inactive = the rest.

SMILES | TRHR agonist | D1 PAM | TRHR enhancer | D1 antag | LDHA block | D1 ag
Cc1cccc(C)c1OCCn1nnc2ccccc21 | 0 | -2 | 9 | -42* | -2 | 8
Ic1cc2c(-c3ccccc3)c(-c3ccccc3)[nH]c2c2ccccc12 | x | x | x | x | 1 | x
Cc1cccc(OCc2ccc(-c3nc(C#N)c(NCCN(C)C)o3)o2)c1 | -3 | 3 | -7 | -18 | 1 | 102*
COc1ccc(C(=O)N2CCCCCC2)cc1OC1CCN(C(C)=O)CC1 | 0 | -11 | 0 | -67* | -3 | 4
N#Cc1ccc(F)c(COC(=O)c2ccccc2C(=O)c2ccc(Cl)cc2)c1 | x | x | x | x | 4 | x
CC1(c2ccc(OC(F)F)cc2)NC(=O)N(CC(=O)Nc2cccc(S(N)(=O)=O)c2)C1=O (stereo not drawn) | 0 | -1 | -4 | 14 | -10 | 1
O=c1[nH]c(CN2CCN(c3ccccc3O)CC2)nc2scc(-c3ccccc3Cl)c12 | 0 | 5 | -1 | -11 | -2 | 4
Cc1cc(NC(=O)c2c(-c3c(F)cccc3Cl)noc2C)no1 | 0 | -1 | -1 | -3 | -3 | 11
Cc1ccc(C)c(NC(=O)CN2CCCN(Cc3cccc(Cl)c3)S2(=O)=O)c1 | 0 | -2 | 1 | -79* | -4 | 6
COc1ccc(-c2nc(N3CCN(S(=O)(=O)c4ccc(F)cc4)CC3)c3ccccc3n2)cc1 | -1 | 3 | 39* | -31* | 2 | 5
S=C(Nc1ccc(Br)cc1)NC1CCCC1 | 1 | -7 | -8 | -50* | -6 | 16
CC(=O)C(Sc1ccc(C)cc1)(Sc1ccc(C)cc1)C(C)=O | x | x | x | x | -2 | x
COc1ccc(Cc2noc(CN3CCN(c4ccc(Cl)cn4)CC3)n2)cc1OC | -1 | -4 | -6 | -31* | 0 | 15
CCC(C)[C@H](NC(=O)OC(C)(C)C)c1nnc(SC)o1 (stereo partly drawn) | x | x | x | x | -4 | x
COCCNc1oc(-c2cccc(Cl)c2)nc1S(=O)(=O)c1ccc2c(c1)OCCO2 | x | x | x | x | -3 | x
CCc1ccc(C2Cc3ccccc3N2)cc1 (stereo not drawn) | x | x | x | x | 15 | x
Cc1ccc(C(=O)Nc2ccc(S(=O)(=O)N3CCOCC3)cc2)cc1 | -1 | 2 | 19 | -6 | -5 | 5
Cc1cc(C)c(S(=O)(=O)NCCC2CCCN2C)c(C)c1 (stereo not drawn) | 0 | -10 | -5 | -30* | 0 | 6
CSc1cccc(NC(=O)CCn2ccnc2)c1 | x | x | x | x | -3 | x
COc1ccc(OC)c(/C=C2/Sc3ccccc3C2=O)c1 | 66* | 8 | 3 | -2 | -3 | 312*
Cc1ccc(Cn2c(SCc3cccnc3)nc3c2c(=O)n(C)c(=O)n3C)cc1 | -1 | -1 | -1 | 14 | -4 | 2
COc1ccccc1CNS(=O)(=O)c1cc2c3c(c1)CCN3C(=O)CC2 | 0 | -6 | 30*! | -11 | -9 | 11
O=C(c1cc(-c2cccs2)nc2ccccc12)N1CCN(C(=O)C2CC2)CC1 | x | x | x | x | -20 | x
O=C(/C=C/c1cn(CC(O)CN2CCCCC2)c2ccccc12)c1ccccc1 (stereo not drawn) | 2 | -5 | -1 | -50* | 0 | 31*
Clc1cccc2c1CCN(Cc1nc(-c3cnccn3)no1)C2 | 0 | -14 | -17 | -90* | -5 | 0
SMILES | TRHR agonist | D1 PAM | TRHR enhancer | D1 antag | LDHA block | D1 ag
COc1cc(CN2CCc3ccc(NC(=O)CCc4ccccc4OC)cc3C2)ccc1O | 0 | -8 | 1 | -10 | 2 | 10
NS(=O)(=O)c1ccc(CCNCc2cc(Cl)ccc2OCc2ccccc2)cc1 | 0 | -6 | -2 | -6 | -6 | 57*
CCc1nn(CC(=O)NCCCN(CC)CC)c(=O)c2cc3sc(C)cc3n12 | 0 | -2 | -3 | 5 | 1 | 1
CN(C)c1ccc(/C=C/C(=O)c2ccc(O)cc2)cc1 | x | x | x | x | -3 | x
N#Cc1cc(Cl)c(N2CCOCC2)cc1C#N | 1 | -2 | -3 | x | -1 | 3
CC1=C(C(=O)N2CCOCC2)C(c2ccc(F)cc2F)NC(=O)N1Cc1ccccc1 (stereo not drawn) | x | x | x | x | 2 | x
O=c1cc(-c2ccc(F)cc2)nc(SCc2nc(-c3ccc(Cl)cc3)no2)[nH]1 | 0 | -2 | 43* | -9 | -14 | 2
Cc1c(Cl)cccc1NC(=O)N1CCC(CN2CCOCC2)CC1 | 0 | -6 | -18 | -71* | 2 | -1
NS(=O)(=O)c1ccc(CCNC(=O)CN2CCC(Cc3ccccc3)CC2)cc1 | 0 | -4 | 4 | -44* | -1 | 19
COCCOc1ccc(C(F)(F)F)cc1NC(=O)COC(=O)c1c(C)noc1C | -1 | -4 | 34* | 25 | 2 | 3
CC1CC(C)(C)N(C(=O)CN2C(=O)c3ccccc3C2=O)c2ccccc21 (stereo not drawn) | 18 | 6 | -10 | 4 | -6 | -1
CCc1cccc(NC(=O)Nc2cccs2)c1 | 2 | -9 | 3 | -19 | -3 | 10
O=C(Nc1ccccc1N1CCCC1)c1ccccc1F | 0 | -10 | -2 | -11 | 0 | 5
O=C(Nc1nc(-c2ccccc2)cs1)c1cccc(S(=O)(=O)N2CCN(Cc3ccccc3)CC2)c1 | 0 | 8 | 37* | 6 | 2 | 6
Cc1ccc(OCCNC(=O)c2nn(C)c(=O)c3ccccc23)cc1 | x | x | x | x | -5 | x
COc1cccc(OCc2cc(C(=O)N(C)Cc3nc4ccccc4[nH]3)no2)c1 | 0 | 5 | -7 | 6 | -2 | 3
CCS(=O)(=O)N1CCN(S(=O)(=O)c2ccc3ccccc3c2)CC1 | 0 | 1 | 12 | -4 | -2 | 6
O=c1cc(C(F)(F)F)[nH]c2ccc(OC(F)(F)F)cc12 | 7 | 2 | -10 | -10 | -9 | 30
Cc1ccc2cc(C#N)c(NCc3ccccc3)nc2c1 | 0 | -4 | 8 | -33* | -8 | 3
c1cc2ccc(CNC3CC3)cc2[nH]1 | x | x | x | x | -1 | x
CC(C)NCCCOc1ccc(Cl)cc1Br | 0 | -10 | 8 | -25 | -15 | 47*
CCCCC(=O)N1CCCC(c2nc(-c3cccc(OC)c3)no2)C1 (stereo not drawn) | -1 | 2 | 5 | -9 | 0 | 2
COc1ccccc1NC(=O)CN(Cc1ccco1)C(=O)c1cc(=O)c2ccccc2o1 | x | x | x | x | 16 | x
COC(=O)c1c(NC(=O)CSc2ncnc3ccccc23)sc2c1CCCCC2 | x | x | x | x | 2 | x
COc1cccc2c1C(=O)c1c(O)c3c(c(O)c1C2=O)C[C@@](O)(C(=O)CO)C[C@@H]3O[C@H]1C[C@H](N)[C@@H](O)[C@H](C)O1 | x | x | x | x | 3 | x
OCCCNc1nc(-c2ccc(Cl)cc2)nnc1-c1ccc(Br)cc1 | 0 | -12 | 21 | -40* | -4 | 3
CC(=O)c1ccc(NC(=O)C[n+]2ccccc2)cc1 | 0 | -2 | 18 | -31* | -8 | 1
COc1ccc(/C=N/NC(=O)CCn2cnc3ccccc32)cc1 | -1 | -4 | -3 | -51* | -9 | 4
